Compound activity deposited in PubChem by National Center for Advancing Translational Sciences (NCATS).
In the library only some 11% were active in any assay of this set; here they are far more common.
PNC inhibitor: perinucleolar compartment assembly inhibition; AID 2417; hit rate 3.1% among 140,000; PC3M PTB-GFP, PNC prevalence imaging, 16 h; stronger effect = lower value; activity change (PNC), negative = inhibition, % at 10 µM;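 active means readout at or below -70, meaning at least 70% loss of cells showing the perinucleolar compartment, a nuclear body marking cancer cells; inconclusive means readout between -30 and a set limit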;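 further: plate controls were DMSO wells for no effect and camptothecin positive control wells for full effect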
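PC3M cells stably expressing PTB-GFP, 750–1000 cells/well, treated 16 h at 37 °C with compound (23 nl of library stock), in duplicate. After paraformaldehyde fixation and Hoechst stain, imaged at 20x; PNC prevalence scored by image analysis.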
HPGD inh: HPGD (human) dehydrogenase inhibition; P15428; purified HPGD, NADH fluorescence kinetic, PGE2 substrate; AID 894; hit rate 4.3% among 150,000; Potency, µM, for the others: at the top dose activity change, negative = inhibition, usual class: inhibitors; further: potency means the concentration at half of the fitted maximal effect
Target sequence (P15428 whole entry, looked up): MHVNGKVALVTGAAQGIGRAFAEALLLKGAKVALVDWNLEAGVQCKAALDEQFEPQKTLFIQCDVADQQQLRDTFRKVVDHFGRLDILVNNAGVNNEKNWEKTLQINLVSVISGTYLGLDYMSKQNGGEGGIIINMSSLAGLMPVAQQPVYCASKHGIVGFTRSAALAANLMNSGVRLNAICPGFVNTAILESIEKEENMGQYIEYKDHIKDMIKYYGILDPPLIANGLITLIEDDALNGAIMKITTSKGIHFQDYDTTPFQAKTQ
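NADH formation kinetics: reaction with 30 uM PGE2 and 1 mM NAD+ (final), 20 nM enzyme, Tris-HCl pH 8 with Tween 20, after 15 min compound preincubation at room temperature. Fluorescence change, last versus first of five reads.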
ALDH1A1 block: ALDH1A1 (human) enzyme inhibition | P00352 | Purified ALDH1A1, NADH fluorescence, propionaldehyde substrate | Potency, µM (highest dose often 75.3 µM), for the others: at the top dose activity, negative = inhibition, usual class: inhibitors | hit rate 7.3% among 220,000 | AID 1030;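 further: potency means the concentration at half of the fitted maximal effect; plate controls were no enzyme wells and a reference inhibitor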
IMPase Li cell: cell-permeable IMPase inhibitors with lithium potentiation | Potency, µM (doses to about 59.4 µM), for the others: at the top dose activity, negative = IMPase inhibition, most hits filed as inhibitors | AID 1457 | hit rate 0.35% among 210,000 | CHO-M1 cells, IP1 TR-FRET (IP-One), carbachol + lithium; active means well fitted inhibition curve with a large enough effect; inconclusive means small, poorly fitted or top-dose-only effect; inactive means no such curve, though single readings can be large or run the other way;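 further: IP1 builds up when IMPase is blocked and the TR-FRET signal falls; potency means the concentration at half of the fitted maximal effect; plate controls were basal vehicle for no effect and high inhibitor control for full effect; nearly all actives have a fitted effect of over 50% in size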
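Steps: plate 2000 CHO-M1 cells per well and culture 16–30 h; add compound and lithium; incubate 30 min, 37C; add d2-IP1 tracer and Eu cryptate anti-IP1 antibody in lysis buffer; read after 10 min at room temperature.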
IMPase cell inh: membrane-permeable compound that blocks inositol monophosphatase; P97697; CHO-M1 cells, IP1 accumulation, HTRF TR-FRET ratio; inhibition (IP1 accumulation), % at 46.1 µM; 120,000 tested, under 10 active; AID 901; active means well fitted curve in the direction sought with a large enough effect in the signal ratio, not every such curve was filed as active; inconclusive means small, poorly fitted or top-dose-only effect, or a change in a side signal; inactive means no such curve, though single readings can be large or run the other way; the % refers to the signal ratio;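 further: cells stimulated with carbachol in lithium chloride buffer; plate controls were DMSO basal wells for no effect and reference inhibitor wells for full effect; higher means more IMPase inhibition seen as more IP1 and lower FRET ratio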
Target sequence (P97697 whole entry, looked up): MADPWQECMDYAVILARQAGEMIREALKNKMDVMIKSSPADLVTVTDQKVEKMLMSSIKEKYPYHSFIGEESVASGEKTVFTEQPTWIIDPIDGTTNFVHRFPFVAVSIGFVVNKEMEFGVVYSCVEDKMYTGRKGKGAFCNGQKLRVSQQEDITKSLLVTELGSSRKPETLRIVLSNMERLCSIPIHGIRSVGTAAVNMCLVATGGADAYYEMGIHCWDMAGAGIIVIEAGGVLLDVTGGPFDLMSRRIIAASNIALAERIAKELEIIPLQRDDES
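The IP-One HTRF competitive assay in carbachol-stimulated CHO-M1 cells quantifies cellular IP1. Compounds spanned up to 46 uM final, and activity is expressed as AC50 from concentration-response fits of the ratio and donor data.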
The depositor's hits bear a star; ! = not confirmed by another sample; [ ] = dose if it differs, or a comment. Unless noted, the call rests on the fitted dose curve; in most records, active means well fitted inhibition curve with a large enough effect (not every such curve was filed as active); inconclusive means small, poorly fitted or top-dose-only effect, or another doubt; inactive means no such curve, though single readings can be large or run the other way. Unless noted, on the % scale 0 is the no-effect control and ±100 the full control effect.

Results for C=CCNC(=S)N1CCN(c2ccc([N+](=O)[O-])cc2)CC1 ?
PNC inhibitor: 20.3; ALDH1A1 block: inconclusive; IMPase cell inh: 5.2

Results for COc1cc(OC)cc(C(=O)N[C@H](C(=O)OCC(=O)Nc2sccc2C#N)C(C)C)c1 ?
ALDH1A1 block: 28.2µM*; IMPase Li cell: 7.5%

How did COc1cc(/C=C(\C#N)C(=O)NCC2CCCO2)ccc1O (configuration not stated) do in these assays?
PNC inhibitor: 86.0; HPGD inh: -23.0%; ALDH1A1 block: inconclusive; IMPase Li cell: 6.1%; IMPase cell inh: 12.3

Results for CC(=O)N1CCN(c2nnnn2-c2ccccc2)CC1 ?
PNC inhibitor: -27.8; HPGD inh: 2.6%; ALDH1A1 block: -1.3%; IMPase Li cell: 17.1%[38.3 µM]; IMPase cell inh: -2.9

What do the screens show for `O=C(NCc1ccccc1)C1CCN(S(=O)(=O)N2CCCCCC2)CC1`?
PNC inhibitor: inconclusive; HPGD inh: -3.9%; ALDH1A1 block: inconclusive; IMPase Li cell: 1.9%

How did COc1cc(NC(=S)NCc2cccs2)cc(OC)c1 do in these assays?
PNC inhibitor: 33.0; HPGD inh: 17.8µM*; ALDH1A1 block: -13.9%; IMPase Li cell: 0.2%

What do the screens show for `COc1cc(NS(=O)(=O)c2ccc(NC(=O)c3ccc(Cl)cc3Cl)cc2)nc(OC)n1`?
IMPase cell inh: -10.5

Results for O=C(c1csc2ccccc12)N1CCCCCC1 ?
PNC inhibitor: 3.0; HPGD inh: 0.0126µM*; ALDH1A1 block: -0.3%; IMPase Li cell: -4.7%[38.3 µM]; IMPase cell inh: 4.9

How did Cc1nc(N2CCOCC2)c2nc(-c3ccccc3)n(CCCN3CCOCC3)c2n1 do in these assays?
HPGD inh: inconclusive; ALDH1A1 block: inconclusive; IMPase Li cell: -3.8%

How did COc1cc(/C=C2\S/C(=N/S(=O)(=O)c3ccc(C)cc3)NC2=O)c([N+](=O)[O-])cc1OC do in these assays?
PNC inhibitor: inconclusive; HPGD inh: 7.08µM*; ALDH1A1 block: inconclusive; IMPase Li cell: 0.7%; IMPase cell inh: -7.7

How did CCOC(=O)Cn1nnnc1C(CC)N(Cc1cc2ccc(C)cc2[nH]c1=O)C1CCCC1 (configuration not stated) do in these assays?
PNC inhibitor: -19.9; HPGD inh: -16.5%; ALDH1A1 block: 20µM*; IMPase Li cell: -6.6%[38.3 µM]; IMPase cell inh: 1.2

What do the screens show for `CCCCCN1C(C(=O)c2ccccc2)=C(NC(=O)c2ccc(OC)cc2)c2ccccc2S1(=O)=O`?
IMPase cell inh: 2.0

What do the screens show for `CO[C@]12CC(COC(=O)c3cncc(Br)c3)CN(C)[C@@H]1Cc1cn(C)c3cccc2c13` (some centres not stated)?
HPGD inh: -1.6%; ALDH1A1 block: 2.3%; IMPase Li cell: 10.7%

How did CN(C)c1ccc(-c2ccc3ncnc(NC4CC4)c3c2)cc1 do in these assays?
ALDH1A1 block: 0.9%; IMPase Li cell: 12.7%

What do the screens show for `CCCCOc1ccccc1NC(=O)CC1Nc2ccccc2NC1=O` (configuration not stated)?
PNC inhibitor: 12.8; HPGD inh: -6.9%; ALDH1A1 block: 14.1µM*; IMPase Li cell: 1.3%[38.3 µM]; IMPase cell inh: -2.5

Results for CCn1c(=O)n(CC)c2cc(S(=O)(=O)Nc3cc(C)cc(C)c3C#N)ccc21 ?
PNC inhibitor: 9.4; HPGD inh: -6.1%; ALDH1A1 block: inconclusive; IMPase Li cell: 15.5%[38.3 µM]; IMPase cell inh: -3.3

What do the screens show for `COc1ccc(OC)c(NC(=O)Cn2c(=O)n(CC(=O)NCc3ccco3)c(=O)c3ccccc32)c1`?
PNC inhibitor: 60.6; HPGD inh: -12.9%; ALDH1A1 block: -1.9%; IMPase Li cell: 18.1%[38.3 µM]; IMPase cell inh: 2.3

What do the screens show for `Cc1ccc2c(c1)C(c1ccc(F)cc1)N(C(=O)c1cc3ccccc3oc1=O)CC(=O)N2` (configuration not stated)?
PNC inhibitor: -88.9*; HPGD inh: -5.8%; ALDH1A1 block: inconclusive; IMPase Li cell: 14.9%

How did CCOc1ccc2nc(C)cc(Nc3ccccc3OCC)c2c1 do in these assays?
IMPase cell inh: 5.8

How did Nc1nc(N)c2nc(-c3ccccc3)c(N)nc2n1 do in these assays?
PNC inhibitor: 26.3; HPGD inh: inconclusive; ALDH1A1 block: inconclusive; IMPase Li cell: 12.6µM*!; IMPase cell inh: -29.3

How did Cc1cccc(NC(=O)CSc2nc3ccccc3nc2N2CCC(C)CC2)c1 do in these assays?
IMPase cell inh: 0.6
